Results on 14 compounds are retold here after PubChem BioAssay (NCATS).

Assay [1] concerns Zika virus NS2B-NS3 protease. The experiment in a line: Primary screen GU AMC qHTS for Zika virus inhibitors (AID 1347154). Also: nearly all actives have a fitted effect of over 70% in size. Also: potency is read from the fitted curve at half-maximal effect. In outline:
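Unlinked Zika NS2B hydrophilic domain–NS3 protease complex at 25 nM in 10 mM Tris-HCl pH 8.0, 0.01% Tween 20, with an AMC peptide substrate. Fluorescence change (340/450 nm) over 15 min at room temperature, normalized to controls, fitted to 4-parameter Hill.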

A short description of assay [2]: ZIKV-mCherry secondary qHTS for Zika virus inhibitors (AID 1347158). Also: potency is read from the fitted curve at half-maximal effect. In outline: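 Percent infection is the share of Hoechst-identified Vero nuclei with mCherry signal above 450 RFU (3 SD over negative controls). Cells were infected with recombinant ZIKV-mCherry at MOI 1 after compound addition and imaged 48–72 h later.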
A general note: qHTS replaces the single test concentration by a dilution series.

A short description of assay [3]: Confirmatory screen NINDS Rhodamine qHTS for Zika virus inhibitors (AID 1347161). Also: potency is read from the fitted curve at half-maximal effect; nearly all actives have a fitted effect of over 60% in size. The gist of the method:
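Percent inhibition, normalized to uninhibited and enzyme-free controls, is fitted to a 4-parameter Hill equation. Fluorescence change comes from a 15-min cleavage of 1.5 microM bis-peptide Rhodamine110 substrate by 25 nM linked NS2B-NS3 at room temperature.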

The subject of assay [4] is Zika virus NS2B-NS3 protease (linked). The experiment in a line: 384 well plate NINDS AMC confirmatory qHTS for Zika virus inhibitors (AID 1347163). Also: nearly all actives have a fitted effect of over 50% in size. Also: potency is read from the fitted curve at half-maximal effect. The gist of the method: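 Fluorescence at 355/460 nm was read after 25 minutes of cleavage of 30 microM Ac-VKTGKR-AMC at room temperature, in the dark. Before substrate addition, compounds (up to 1 mM final) sat ~15 minutes with 5, 30 or 60 nM linked protease. Signals were normalized to no-enzyme and no-inhibitor wells.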

Assay [5] concerns Zika virus NS2B-NS3 protease (linked construct). The assay is described as follows: 384 well plate NINDS Rhodamine confirmatory qHTS for Zika virus inhibitors (AID 1347164).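 Also: fluorescence from protease cleavage of Ac-LKRR-rhodamine 110 substrate; nearly all actives have a fitted effect of over 65% in size.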 Also: potency is read from the fitted curve at half-maximal effect. The gist of the method: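 Enzyme (final 5/30/60 nM) + cpd (DMSO), ~15 min; add Ac-LKRR-Rd 10 microM final; 25 min RT, dark; FI ex 485/em 538; normalized to no-enzyme, no-inhibitor ctrls; aprotinin intraplate ctrl.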

Assay [6] can be described thus: Vero cells viability qHTS for Zika virus inhibitors (AID 1347167). Also: % is scaled to controls: 0 for no effect and ±100 for the full control effect. In outline:
(§1)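 qHTS titration; 24-48 h compound exposure, 37 degrees C/5% CO2; DMEM, 4% FBS; CellTiter Glo ATP luminescence.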

Assay [7] in a line: HepG2 cells viability qHTS for Zika virus inhibitors (AID 1347168). Also: % is scaled to controls: 0 for no effect and ±100 for the full control effect. In outline:
as §1

The target of assay [8] is Lysine-specific demethylase 5B (Homo sapiens) (UniProt Q9UGL1). The experiment in a line: Optimization screen for KDM5B Histone Demethylases FDH coupled qHTS against the LOPAC library (AID 1347166). Also: 0% is about no effect. The following applies: KDM5B demethylation, FDH-coupled NADH fluorescence (FDH is formaldehyde dehydrogenase); at 57.5 µM (top of the series). In outline: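 KDM5BDeltaAP (200nM final) in 50mM HEPES pH 7.5, 0.01% Tween-20 was preincubated with compound for 10 min at room temperature. A substrate mix of 12.5uM H3K4Me3, 25uM a-ketoglutarate, ascorbate, Fe2+, NAD+ and formaldehyde dehydrogenase was then added. NADH fluorescence (340/450 nm) was read initially and after 30 min.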

Molecules are shown by their SMILES. Inconclusive results are not listed. Values without a mark were called inactive. Activity calls are given as the source filed them. Calls follow the shape of the dose curve; as a rule, active = well fitted curve in the direction sought with a large enough effect; inconclusive = small, poorly fitted or top-dose-only effect, or another doubt; inactive = no such curve, though single readings can be large; an effect the other way counts as inactive or inconclusive.

Lysine-specific demethylase 5B (Homo sapiens), sequence (Q9UGL1 whole entry, looked up): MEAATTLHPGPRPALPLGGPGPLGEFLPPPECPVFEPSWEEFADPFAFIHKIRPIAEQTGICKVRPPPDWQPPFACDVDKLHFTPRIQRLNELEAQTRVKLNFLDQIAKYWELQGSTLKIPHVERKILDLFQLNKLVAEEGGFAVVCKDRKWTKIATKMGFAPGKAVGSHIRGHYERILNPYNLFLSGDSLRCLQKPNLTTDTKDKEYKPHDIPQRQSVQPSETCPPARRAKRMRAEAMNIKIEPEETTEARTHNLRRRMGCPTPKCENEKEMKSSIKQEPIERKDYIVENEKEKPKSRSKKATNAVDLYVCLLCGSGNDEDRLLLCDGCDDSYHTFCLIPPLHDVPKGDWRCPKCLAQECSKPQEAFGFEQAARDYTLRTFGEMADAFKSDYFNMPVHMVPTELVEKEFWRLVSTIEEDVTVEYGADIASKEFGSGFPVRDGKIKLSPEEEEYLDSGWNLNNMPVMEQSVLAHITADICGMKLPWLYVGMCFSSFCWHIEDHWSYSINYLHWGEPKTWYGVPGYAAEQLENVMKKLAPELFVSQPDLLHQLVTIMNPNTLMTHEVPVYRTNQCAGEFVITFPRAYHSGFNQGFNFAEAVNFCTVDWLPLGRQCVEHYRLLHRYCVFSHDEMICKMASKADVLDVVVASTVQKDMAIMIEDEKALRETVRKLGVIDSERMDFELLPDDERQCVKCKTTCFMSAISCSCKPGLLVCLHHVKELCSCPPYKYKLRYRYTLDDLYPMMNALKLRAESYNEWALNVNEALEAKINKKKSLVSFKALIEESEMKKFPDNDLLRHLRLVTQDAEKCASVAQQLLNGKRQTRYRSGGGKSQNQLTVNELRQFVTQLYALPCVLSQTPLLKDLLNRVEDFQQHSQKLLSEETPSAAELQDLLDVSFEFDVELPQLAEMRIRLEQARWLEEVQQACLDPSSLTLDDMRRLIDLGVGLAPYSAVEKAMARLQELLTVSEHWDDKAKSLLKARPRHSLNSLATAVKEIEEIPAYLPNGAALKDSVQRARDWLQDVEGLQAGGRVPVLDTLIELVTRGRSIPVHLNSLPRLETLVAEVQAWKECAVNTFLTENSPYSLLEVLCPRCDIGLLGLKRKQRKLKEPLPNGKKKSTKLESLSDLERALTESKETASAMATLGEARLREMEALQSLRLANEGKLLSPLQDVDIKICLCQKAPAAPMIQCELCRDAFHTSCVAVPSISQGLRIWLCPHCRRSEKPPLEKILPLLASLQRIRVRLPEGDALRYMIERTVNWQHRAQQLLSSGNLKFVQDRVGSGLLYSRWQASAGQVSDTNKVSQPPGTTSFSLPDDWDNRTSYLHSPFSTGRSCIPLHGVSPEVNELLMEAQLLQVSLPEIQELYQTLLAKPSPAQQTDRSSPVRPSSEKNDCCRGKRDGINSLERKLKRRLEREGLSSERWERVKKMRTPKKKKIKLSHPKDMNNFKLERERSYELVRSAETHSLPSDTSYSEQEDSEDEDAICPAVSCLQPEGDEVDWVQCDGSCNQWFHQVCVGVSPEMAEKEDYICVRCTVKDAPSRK

With `C/C(=C\c1ccc(C(=O)O)cc1)c1ccc2c(c1)C(C)(C)CCC2(C)C`, the Potency result in assay [1], in assay [4], in assay [5] and in assay [6] was “inactive” in each case. Also, the Potency in assay [2] is 7.94 µM (active); in assay [3], 1.56 µM (active). Also, in assay [7], the call was inactive.

As for `NC(=Nc1ccccc1)NC(=O)c1nc(Cl)c(N)nc1N`, the Potency entry in assay [1] was “inactive”.

For `CN1CCN(c2nc3cc(C(F)(F)F)ccc3n3cccc23)CC1`, in assay [1], the Potency result was “inactive”.

For the compound `CC[C@H](NC(=O)c1c(C)c(-c2ccccc2)nc2ccccc12)c1ccccc1`, the Potency entry in assay [1] is “inactive”. Further, in assay [8], the activity, negative = inhibition was -4.22%.

Turning to `NC[C@@H]1O[C@H](c2ccccc2)Cc2c1ccc(O)c2O`, the Potency result in assay [1] was “inactive”.

On to `CC(C)(C)NCC(O)COc1cccc2[nH]c(=O)[nH]c12` (configuration not stated), for which, in assay [1], the Potency entry is “inactive”. Moreover, in assay [8], the activity, negative = inhibition was -6.87%.

Consider `CCCCCCN(CCCCCC)C(=O)Cc1c(-c2ccc(F)cc2)[nH]c2ccccc12`, for which the Potency entry in assay [1] was “inactive”.

As to `CC1=C(/C=C/C(C)=C/C=C/C(C)=C\C(=O)O)C(C)(C)CCC1`, in assay [1], the Potency entry was “inactive”. Moreover, the activity, negative = inhibition in assay [8] is -15.4%.

With `NC(N)=NC(N)=Nc1ccccc1`, in assay [1], the Potency result was “inactive”. In assay [8], the activity, negative = inhibition is -3.27%.

As for `N[C@H](C(=O)O)[C@H](O)C(=O)O`, the Potency result in assay [1] is “inactive”. For the same compound, in assay [8], the activity, negative = inhibition was -0.47%.

Consider `O=C(O)c1ccccc1Nc1cccc(OCc2ccc3ccccc3n2)c1`, for which the Potency result in assay [1] and in assay [6] was “inactive” each time. The Potency in assay [3] was 3.49 µM (active); in assay [4], 158 µM (active); in assay [5] it was 63.1 µM (active). For the same compound, in assay [8], the activity, negative = inhibition is -2.34%. In addition, in assay [7], the result was inactive.

For `C=CCn1c(=O)c2c(nc(-c3ccc(S(=O)(=O)O)cc3)n2C)n(C)c1=O`, in assay [1], the Potency was 5.32 µM (active). Further, the activity, negative = inhibition in assay [8] is -806% (active).

Turning to `Nc1nc2c(cnn2CCc2ccccc2)c2nc(-c3ccco3)nn12`, the Potency entry in assay [1] was “inactive”.

As for `NC1(C(=O)O)CCc2cc(C(=O)O)ccc21` (configuration not stated), the Potency result in assay [1] is “inactive”.
